Data: PubChem BioAssay AID2401 (Southern Research Specialized Biocontainment Screening …, 2010)
Among all 2,200 compounds or so, about 530 (24%) were called active. Only a sample is shown. Potency and affinity values are given separately. A number with no mark means an inactive call.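 The calls were made as follows: active = inhibition above a set limit at one or more concentrations of the dose series; inactive = inhibition under that limit at every dose.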

experiment: nmpC-GFP reporter counter-screen in S. Typhimurium, dose response, counter-screen for PhoP regulon inhibitor project, Salmonella Typhimurium, GFP fluorescence (AID 2401); conditions: 4 h; series mostly up to 150 µM; inhibition: at the top concentration;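 also: S. typhimurium with Mg-insensitive nmpC-GFP reporter grown at 10 µM Mg2+; drop in reporter fluorescence reflects general culture growth inhibition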

Compared with `CC(=O)Nc1nc(-c2ccc(Cl)cc2)nc(C)c1C(C)=O`, `O=C(c1[nH]ncc1-c1ccc(Cl)cc1)C1CO1` (stereo not given) is lower in “inhibition” value: -23.7% for the first, -25.8% for the second.

Going from `COC(=O)c1ccccc1NC(=O)NCc1ccc2c(c1)OCO2` to `O=C(COc1ccc(Br)cc1Cl)NC(=O)NCc1ccccc1`, the “inhibition” value rises from -23.4% to -5.96%.

First: c1ccc(-c2cnn3nnnc3n2)cc1
Second: CC1=C(C(=O)Nc2cccnc2)C(c2ccccn2)n2nnnc2N1 (stereo not given)
The “inhibition” value of the first is higher: 1.88% for the first, -1.7% for the second.

First: O=C(NCc1cccs1)Nc1cccs1
Second: Cc1cccc(C(=O)NC(NCc2ccco2)C(Cl)(Cl)Cl)c1 (stereo not given)
The “inhibition” value of the first is higher: -33.1% for the first, -36% for the second.

Compared with `CSc1nnc2c3c4c(sc3nc(-n3nc(C)cc3C)n12)COC(C)(C)C4`, `Cc1ccc(-n2nnnc2SCC(=O)Nc2ncc(Cc3ccccc3Cl)s2)cc1` is lower in “inhibition” value: -11.8% for the first, -23.2% for the second.

First: CC(C)Cn1cnc2sc3c(c2c1=N)CCCC3
Second: Cc1cccc(Nc2nnc(SCC(=O)NC3CCCc4ccccc43)s2)c1 (stereo not given)
The “inhibition” value of the first is lower: -4.26% for the first, -3.06% for the second.

Going from `Cn1c(NCc2cc(Br)ccc2O)nc2ccccc21` to `CCn1c(=O)c2c(O)cc(=O)oc2c2ccccc21`, the “inhibition” value rises from -21.2% to -11%.

First: COc1cc(/C=C2/SC(=S)N(CC(=O)Nc3cccnc3)C2=O)cc(OC)c1OC
Second: COC(=O)c1[nH]c2ccc(C)cc2c1NC(=O)Nc1ccc(OC)cc1
The “inhibition” value of the first is lower: -45.8% for the first, -17.9% for the second.

First: CC1Cc2ccccc2N1C(=O)COC(=O)c1ccc(S(=O)(=O)N(C)C)cc1 (stereo not given)
Second: COC(=O)c1ccc(NC(=S)NCCc2cccc(C)c2)cc1
The “inhibition” value of the first is lower: -26.3% for the first, -15.9% for the second.

First: O=C(NC1CCCCC1)C(c1ccncc1)N(CC1CCCO1)C(=O)C(F)(F)F (stereo not given)
Second: CC(=O)Nc1c(O)nc(SCC(=O)N2CCN(c3ccc(F)cc3)CC2)[nH]c1=O
The “inhibition” value of the first is higher: 3.65% for the first, -33.4% for the second.

Compared with `CCn1nnc(-c2ccccc2NC(=O)c2ccc(-n3cnnn3)cc2)n1`, `O=C(Nc1cccc2ccccc12)c1ccc(Cn2cc(Cl)cn2)cc1` is higher in “inhibition” value: -6.44% for the first, 0.25% for the second.

Going from `CCCCNCCCOc1cccc(Cl)c1Cl` to `CC(C)NCCCOc1ccc(Cl)cc1Br`, the “inhibition” value falls from 16.4% to 10.7%.

First: c1ccc(COc2ccccc2CNCc2cccnc2)cc1
Second: c1ccc(CNc2ncnc3ccccc23)cc1
The “inhibition” value of the first is lower: -26% for the first, 37.4% for the second.

Compared with `Clc1ccc(OCCCn2ccnc2)c(Br)c1`, `Clc1cc(Br)ccc1OCCn1ccnc1` is lower in “inhibition” value: 16.8% for the first, 11.8% for the second.

Compared with `CCN(Cc1ccccc1)C(=O)CN1C(=S)NC(C)(C)CC1C` (stereo not given), `CCOC(=O)C1=C(c2ccccc2)NC(SC)=C(C#N)C1c1ccco1` (stereo not given) is lower in “inhibition” value: -9.86% for the first, -18.8% for the second.

Compared with `CCOC(=O)Nc1ccc(C)cc1C`, `CCOC(=O)CNS(=O)(=O)c1c(C)noc1C` is lower in “inhibition” value: -17.9% for the first, -21.7% for the second.

Compared with `O=C(/C=C/c1cccs1)N1CCN(Cc2ccc3c(c2)OCO3)CC1`, `O=C(N/N=C/c1cn(-c2ccccc2)nc1-c1ccc(F)cc1)c1ccc2c(c1)OCO2` is higher in “inhibition” value: -15.1% for the first, 24.5% for the second.

First: NC(=O)c1cnn(Cc2ccc(Cl)cc2)c1N
Second: O=C(Nc1cnn(Cc2ccc(F)cc2)c1)c1cnccn1
The “inhibition” value of the first is lower: -17.2% for the first, -15.5% for the second.

Going from `CN(C)c1ccnc(Oc2ccc(F)cc2)c1C#N` to `COc1ccc(-c2csc(NCc3ccco3)n2)cc1`, the “inhibition” value rises from -16.6% to 16.3%.

Compared with `COc1ccc(CN=C2Nc3ccccc3CS2)cc1`, `COc1ccc(Nc2nc(NCc3ccco3)nc(N/N=C/c3ccccc3Cl)n2)cc1` is higher in “inhibition” value: -0.21% for the first, 10.1% for the second.

Compared with `Cc1cc(=O)[nH]c(N/N=C/c2c[nH]c3ccccc23)n1`, `Fc1ccc(-c2n[nH]c(=S)n2/N=C/c2c[nH]c3ccccc23)cc1` is higher in “inhibition” value: -27.2% for the first, 12.6% for the second.

First: CCCCn1c(/N=C/c2c[nH]c3ccccc23)nc2ccccc21
Second: Cc1nc2ccccc2n1CC(=O)N/N=C\C=C\c1ccccc1
The “inhibition” value of the first is higher: 19.1% for the first, -17.8% for the second.

Going from `Cc1c(NS(=O)(=O)c2ccccc2)c(=O)n(-c2ccccc2)n1C` to `O=C1c2ccccc2C(=O)N1CCCc1nc2ccccc2c(=O)n1Cc1ccco1`, the “inhibition” value falls from -18.6% to -27.4%.

Compared with `Cc1ccc2nc(SCC(=O)NCc3ccco3)[nH]c2c1`, `Cc1ccc2[nH]c3c(NCc4ccco4)ncnc3c2c1` is lower in “inhibition” value: 0.53% for the first, -14.2% for the second.

First: Nc1cc(Br)c(N)c(Br)c1
Second: N#C/C=C(/N)c1ccc(Br)cc1
The “inhibition” value of the first is lower: -3.53% for the first, 8.99% for the second.

Compared with `Cc1ccc([N+](=O)[O-])cc1-c1ccc(/C=C(\C#N)c2[nH]nc(N)c2C#N)o1`, `Cc1ccc(/C=C/c2nnc(-c3ccc(C)cc3)o2)cc1` is higher in “inhibition” value: -2.4% for the first, 6.49% for the second.

Going from `CCOC(=O)Cn1nnnc1C(C(C)C)N(Cc1cccs1)Cc1cc2cc(C)ccc2[nH]c1=O` (stereo not given) to `Cc1ccc2cc(CN(CCO)Cc3nnnn3Cc3ccc(F)cc3)c(=O)[nH]c2c1`, the “inhibition” value falls from -3.99% to -11.4%.

Compared with `Cc1cc(/C=N/NC(N)=S)c(C)n1-c1ccc(Cl)c(Cl)c1`, `Cc1ccc(-c2nc(NCc3cccnc3)c3ccccc3n2)cc1` is higher in “inhibition” value: -8.78% for the first, 8.39% for the second.

Going from `COc1ccc(S(=O)(=O)n2ccc(-c3ccc(OCCN(C)c4ccccn4)cc3)n2)cc1` to `Oc1ccccc1Nc1nc(NCc2ccco2)c2ccccc2n1`, the “inhibition” value rises from -26.2% to 33.4%.

Going from `CC1OC(Nc2cccc3ccccc23)C(O)C(O)C1O` (stereo not given) to `c1ccc(CN2CCN(c3nc(NCc4ccco4)c4ccccc4n3)CC2)cc1`, the “inhibition” value rises from -28.1% to 10.5%.
